According to the supplement of paper PMC11150407:
Out of some 3,000 compounds screened, about 45 (2%) showed an effect of 50% or more. The entries come from a sample that favours strong results as a whole.

The compounds below were run on MOLM1 and UCSD/AML1 (averaged) (assay: cell viability relative to DMSO control (POC); higher = less growth inhibition). Conditions: 1 µM; 72 h.
Experimental: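 Primary viability screen in the 3q26 EVI1-high AML cell lines MOLM1 and UCSD/AML1, compounds at 1 uM for 72 h. ATP CellTiter-Glo read-out given as percent viable over DMSO control (POC), averaged over duplicates. This mapping covers the TimTec NDL-3000 natural derivative library, whose compounds are identified by TimTec catalogue codes (ST...).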

SMILES	cell viability
COc1cc(C(=O)NCC(C)NC(=O)c2cc(OC)c(OC)c(OC)c2)cc(OC)c1OC (centres undefined)	99.3%
O=C(/C=C/c1ccc(O)cc1)c1ccc(O)cc1O	102%
CC(NC(=O)c1ccccc1)C(=O)O (centres undefined)	99.5%
CC(Cl)COC(=O)/C=C/c1ccc([N+](=O)[O-])cc1 (centres undefined)	108%
CC(C)C(=O)NCC(=O)NCC(=O)O	98.8%
COc1ccc(/C=C/C(=O)c2ccccc2)cc1COc1ccc([N+](=O)[O-])cc1	101%
O=C(CSc1nc2ccccc2c(=O)[nH]1)NCc1ccccc1Cl	107%
COc1cc(C(=O)N2CCN(c3cccc(C)c3C)CC2)cc(OC)c1OC	12.5%
CCOC(=O)c1ccc2[nH]c(=O)c(Cc3ccccc3)c(O)c2c1	97.9%
O=C(Nc1c(C(=O)Nc2ccccc2)c2ccccc2n(Cc2ccc(F)cc2)c1=O)c1ccccc1	94.1%
Cc1ccc(C(=O)N2N=C(c3c(-c4ccccc4)c4cc(Br)ccc4[nH]c3=O)CC2c2ccccc2)cc1 (centres undefined)	100%
COc1cccc(C=Nc2ccc3cc4ccc(N=Cc5cccc(OC)c5O)cc4nc3c2)c1O	2.39%
COc1ccc(C2c3[nH]c4ccccc4c3CCN2CC(=O)Nc2ccc(C)cc2)cc1 (centres undefined)	87.2%
CCOC(=O)CCc1ccc2c(c1)NC(=O)CC2	91.8%
CNC(=O)c1ccccc1NC(=O)C(=O)c1c[nH]c2ccccc12	111%
CC(=O)/C=C(\C)NC(C)C(=O)O (centres undefined)	102%
COc1cc(C(=O)Nc2ccc(C(=O)c3cccs3)cc2)cc(OC)c1OC	99.7%
O=C(O)/C=C/c1ccc([N+](=O)[O-])cc1	109%
COC(=O)C1=C(C)NC(SC)=C(C#N)C1c1cc(OC)c(OC)c(OC)c1 (centres undefined)	18.3%
N#CC1=C(N)Oc2[nH]c(=O)[nH]c(=O)c2C1c1ccccc1F (centres undefined)	94.3%
Cc1ccccc1-c1cc(=O)c2cc(Br)ccc2o1	106%
COc1cc(C(=O)N2CCN(C(=O)c3cccc(Cl)c3)CC2)cc(OC)c1OC	102%
O=C(N/N=C\c1cc(Br)cc(Br)c1OC(=O)c1cccc(F)c1)c1ccc2c(c1)OCO2	64.1%
COc1ccc(/C=C2\Oc3ccc(Br)cc3C2=O)cc1	97.7%
COc1cc(C(=O)CCNc2ccc(F)cc2)cc(OC)c1OC	78.3%

SMILES	cell viability
O=[N+]([O-])C1=Cc2ccccc2OC1c1ccc2c(c1)OCO2 (centres undefined)	2.67%
COc1ccc2c(O)c([N+](=O)[O-])c(=O)oc2c1	105%
COc1ccc(OC)c2c(C)cc(SCC(=O)c3ccc4c(c3)OCCO4)nc12	101%
O=C(O)/C=C/c1c(Cl)cccc1Cl	94.6%
Cc1ccc2oc(-c3ccc(Cl)cc3)cc(=O)c2c1	85.9%
Cc1ccc2c(CN3CCN(Cc4ccc(Cl)cc4)CC3)cc(=O)oc2c1	96.2%
O=c1cc(C(Cl)(Cl)Cl)oc2ccc(Cl)cc12	7.16%
COc1cc(C(=O)N2c3ccccc3C(C)=CC2(C)C)cc(OC)c1OC	29.3%
CC(C)COc1ccc(C(=O)N/C(=C\c2ccccc2)C(=O)NCCNC(=O)/C(=C\c2ccccc2)NC(=O)c2ccc(OCC(C)C)cc2)cc1	103%
COc1ccccc1NC(=O)c1ccc2c(c1)OCO2	94.7%
O=C(CSc1nc2c(=O)[nH]cnc2n1-c1ccccc1)NC1CCCC1	91.7%
O=C(OCC1CCCN2CCCCC12)c1ccccc1O (centres undefined)	96.9%
Cc1ccc2[nH]c(C)c(CCNS(=O)(=O)c3ccc4c(c3)OCCO4)c2c1	99.4%
CCOc1cc(/C=C2\Oc3ccc(C(=O)OC)cc3C2=O)ccc1O	16.8%
Cc1ccc2c(CN3CCN(C(=O)OC(C)(C)C)CC3)cc(=O)oc2c1	14.9%
COc1cc(C(=O)Oc2ccccc2)cc(OC)c1OC	108%
COc1cccc(NC(=O)Cn2c(=O)cc(C(=O)N3CCCC3)c3ccccc32)c1	102%
O=C(/C=C/c1ccc2c(c1)OCO2)c1ccc2c(c1)OCCO2	104%
O=C(O)c1ccccc1-c1c2ccc(=O)c(Br)c-2oc2c(Br)c(O)ccc12	103%
Cc1cc(C)c(NC(=O)Cn2c(=O)cc(C(=O)N3CCCCC3)c3ccccc32)c(C)c1	99.4%
CCOC(=O)c1ccc2nc3c(=O)[nH]c(=O)nc-3n(CCc3ccc(OC)c(OC)c3)c2c1	99.7%
COc1cc(/C=C/C(=O)c2ccc(C(=O)/C=C/c3cc(OC)c(OC)c(OC)c3)cc2)cc(OC)c1OC	106%
COc1cc(/C=N/NC(=O)CCC(=O)Nc2ccccc2C)cc(OC)c1OC	91.6%
Cc1ccc(N2C3=C(C(=O)CC(C)(C)C3)C(c3ccc(O)cc3)C3=C2CC(C)(C)CC3=O)cc1	89.8%
COc1cc(OC)c(C(=O)/C=C/c2ccccc2)c(OC)c1	33%

SMILES	cell viability
COc1cc(C(=O)N2c3ccccc3CC2C)cc(OC)c1OC (centres undefined)	91.9%
CC(C)(C)c1ccc(C(=O)NCC(=O)O)cc1	95.9%
CCOC(=O)CC[C@@H](C)[C@H]1CC[C@H]2[C@@H]3CC[C@@H]4C[C@H](O)CC[C@]4(C)[C@H]3C[C@H](O)[C@]12C	86%
COc1cc(C2C(C#N)=C(N)Oc3n[nH]c(C)c32)ccc1O (centres undefined)	110%
O=C(O)c1ccc2[nH]c3c(c2c1)CCCC3	95.7%
CC(=O)OC1CC(n2cc(C)c(=O)[nH]c2=O)OC1CO (centres undefined)	98.2%
Cc1cc2c(c(O)c1-c1c(C)cc3c(c1O)/C(=C/Nc1c(C)n(C)n(-c4ccccc4)c1=O)C(=O)C(O)=C3C(C)C)/C(=C/Nc1c(C)n(C)n(-c3ccccc3)c1=O)C(=O)C(O)=C2C(C)C	84.6%
Nc1nc2ncc(CNc3ccc(C(=O)N[C@H](CCC(=O)O)C(=O)O)cc3)nc2c(=O)[nH]1	102%
COc1cc(C(=O)/C=C2\C(=O)Nc3ccccc32)cc(OC)c1OC	21.6%
COc1ccc(Br)cc1/C=C/C(=O)O	95.6%
CCCCCCOC(=O)c1ccccc1NC(=O)c1c(O)c2ccccc2[nH]c1=O	97.5%
Cc1cc(C)c(NC(=O)Cn2c(=O)cc(C(=O)N3CCc4ccccc4C3)c3ccccc32)c(C)c1	100%
COC(=O)C1=C(C)NC(SCC(=O)c2ccc3c(c2)OCO3)=C(C#N)C1c1cccs1 (centres undefined)	95.7%
COc1ccc(C(=O)c2sc(Nc3cccc(F)c3)nc2N)cc1OC	96.9%
COc1ccc(C=O)cc1COc1ccc2c(c1)CCC2	47.2%
Cn1c(=O)c2c(nc3n2CC(C24CC5CC(CC(C5)C2)C4)=NN3CCO)n(C)c1=O	106%
O=C(O)c1cccc(Nc2nc(-c3ccc(Cl)cc3)nc3ccccc23)c1	90%
COc1cc(C(=O)Nc2ccccc2NC(=O)c2cc(OC)c(OC)c(OC)c2)cc(OC)c1OC	95.9%
O=c1cc(-c2ccccc2Br)oc2ccc(Cl)cc12	110%
COc1cc(O)c(C(=O)/C=C/c2ccco2)c(OC)c1	112%
CC(=O)c1nc2ccccc2n1CC(=O)NCCOc1ccccc1	98.2%
COc1cc(C(=O)Nc2ccc(C(F)(F)F)cc2)cc(OC)c1OC	93.8%
COc1ccc(/C=C/C(=O)N2CCc3c([nH]c4ccccc34)C2c2ccc(OC)cc2)cc1 (centres undefined)	90.2%
CCOC(=O)c1sc(NC(=O)/C=C/c2ccccc2)c(C(=O)OCC)c1C	96%
COc1ncnc2nc[nH]c12	100%

SMILES	cell viability
O=C(/C=C/c1ccccc1)c1ccc(O)cc1	2.68%
O=C(/C=C/c1ccc(NC(=O)c2cc(NC(=O)C(c3ccccc3)c3ccccc3)cc(NC(=O)C(c3ccccc3)c3ccccc3)c2)cc1)c1ccccc1	94.6%
COc1cc(C2C(C#N)=C(N)Oc3n[nH]c(-c4ccccc4)c32)cc(OC)c1OC (centres undefined)	100%
COC(=O)c1ccc(NC(=O)c2cc(OC)c(OC)c(OC)c2)cc1	23.1%
CCCCc1ccc(NC(=O)c2cc(OC)c(OC)c(OC)c2)cc1	49.6%
Cc1ccc(-c2cc(=O)c3ccccc3o2)cc1	92.3%
CCn1c2ccccc2c2cc(/C=N/NC(=O)c3cc(OC)c(OC)c(OC)c3)ccc21	10.7%
O=C(/C=C/c1ccccc1)c1ccc(O)cc1O	96.7%
CCc1ccc2oc(=O)cc(CN3CCN(Cc4nc(-c5ccc(C)cc5)oc4C)CC3)c2c1	96.3%
CC(=O)OCC1OC(OC(C)=O)C(OC(C)=O)C(OC(C)=O)C1OC(C)=O (centres undefined)	109%
CCOc1ccc2oc(=O)cc(CN3CCN(CC(=O)Nc4cc(F)ccc4F)CC3)c2c1	98.5%
COC(=O)c1ccc2c(c1)C(=O)/C(=C/c1ccc(O)c(OC)c1)O2	84.6%
Cc1ccc(OCCSc2ncnc3nc[nH]c23)cc1	92.7%
C=C(C)C1CCC2(C)CCC3(C)C(CCC4C5(C)CCC(OC(C)=O)C(C)(C)C5CCC43C)C12 (centres undefined)	102%
CCc1cccc(C)c1NC(=O)CN1CCN(Cc2cc(=O)oc3cc(C)ccc23)CC1	95.4%
CCN(CC)c1ccc2[nH]c3c(C(N)=O)cc(=O)c(=O)c=3oc2c1	3.99%
CCOC(=O)N1CCc2[nH]c3ccc(Cl)cc3c2C1	89.6%
CC(C)c1ccc(NC(=O)Cn2c(=O)cc(C(=O)N3CCc4ccccc4C3)c3ccccc32)cc1	97.1%
COc1cc(N(C(C)=O)C2OC(COC(C)=O)C(OC(C)=O)C(OC(C)=O)C2OC(C)=O)c(OC)c2c(C)cc(C)nc12 (centres undefined)	98.5%
COc1ccc(/C=C/C(=O)c2ccc(O)cc2C)cc1	22.5%
COc1ccc(C(=O)CC2(O)C(=O)N(Cc3cccc4ccccc34)c3ccccc32)cc1OC (centres undefined)	97.5%
C=CCN(C(=O)CSc1nc2ccccc2c(=O)[nH]1)c1ccccc1	88.4%
C=CCN(C(=O)CSc1nc2c(=O)[nH]cnc2n1-c1ccccc1)c1ccccc1	98%
Cc1ccc(-n2c(SCc3cn4ccccc4n3)nc3c(=O)[nH]cnc32)cc1	98.3%
